# Assay results taken from paper PMC11062922 (Nature Chemical Biology, 2023).
# Like-named read-outs stand apart in the source and are kept apart here.
# What was measured:
# Design in all cases: species or system human, MV4-11 + K-562 + COLO205 + SK-N-BE2 + OVCAR-8
# MAPK9 = conditions: read-out: apparent Kd, compound concentrations: 100 nM and 1000 nM (sheet 'Samples'), n = 1
# PRKD3 = conditions: read-out: apparent Kd, compound concentrations: 100 nM and 1000 nM (sheet 'Samples'), n = 1
# RIOK2 = conditions: read-out: apparent Kd, n = 1
# CDK7 = conditions: read-out: apparent Kd, n = 1
# PKN3 = conditions: read-out: apparent Kd; compound concentrations:100 nM and 1000 nM (sheet 'Samples'); n = 1
# PLK4 = conditions: read-out: apparent Kd; compound concentrations:100 nM and 1000 nM (sheet 'Samples'); n = 1
# PRKAG1 = conditions: read-out: apparent Kd, n = 1
# PTK2B = conditions: read-out: apparent Kd; compound concentrations:100 nM and 1000 nM (sheet 'Samples'); n = 1
# PTK2 = conditions: read-out: apparent Kd; compound concentrations:100 nM and 1000 nM (sheet 'Samples'); n = 1
# RPS6KA6 = conditions: read-out: apparent Kd, n = 1
# SIK2 = conditions: read-out: apparent Kd, n = 1
# ADCK1 = conditions: read-out: apparent Kd; compound concentrations: 100 nM and 1000 nM (sheet 'Samples'), CATDS: 9.6711432627754196E-3; n = 1
# CDK16 = conditions: read-out: apparent Kd; compound concentrations: 100 nM and 1000 nM (sheet 'Samples'), CATDS: 3.6317667749827198E-2; n = 1
# LATS1 = conditions: read-out: apparent Kd; compound concentrations: 100 nM and 1000 nM (sheet 'Samples'), CATDS: 3.7276023026690398E-2; n = 1
# MARK3 = conditions: read-out: apparent Kd; compound concentrations: 100 nM and 1000 nM (sheet 'Samples'), CATDS: 1.4968914388982501E-2; n = 1
# MARK4 = conditions: read-out: apparent Kd; compound concentrations: 100 nM and 1000 nM (sheet 'Samples'), CATDS: 1.45077611109678E-2; n = 1
# PKN1 = conditions: read-out: apparent Kd; compound concentrations: 100 nM and 1000 nM (sheet 'Samples'), CATDS: 1.1966323436805501E-2; n = 1
# PRKCD = conditions: read-out: apparent Kd; compound concentrations: 100 nM and 1000 nM (sheet 'Samples'), CATDS: 1.2203659987841E-2; n = 1
# STK4 = conditions: read-out: apparent Kd; compound concentrations: 100 nM and 1000 nM (sheet 'Samples'), CATDS: 1.59534503193824E-2; n = 1
# [1] = compound concentrations:100 nM and 1000 nM (sheet 'Samples')
structure (smiles),measurement,setting,value
c1ccc(-c2n[nH]cc2Nc2ccnc3ccccc23)nc1 [GW694077X],potency estimated from few doses,MAPK9; CATDS: 2.3391396830632599E-2,1900 nM
same,potency estimated from few doses,PRKD3; CATDS: 6.6484920518239093E-2,104 nM
same,potency estimated from few doses,"RIOK2; compound concentrations: 100 nM and 1000 nM (sheet 'Samples'), CATDS: 3.1389541451057497E-2",683 nM
COC(=O)c1cccc(NC(=O)NC2CCN(c3ccnc(Nc4cc(OC)c(OC)c(OC)c4)n3)C2)c1 (stereo not drawn) [GSK1379767A],potency estimated from few doses,"RIOK2; compound concentrations: 100 nM and 1000 nM (sheet 'Samples'), CATDS: 9.3299595876540298E-2",2110 nM
CC(=O)N[C@@H](Cc1ccc(OP(=O)(O)O)cc1)C(=O)N[C@H]1CCC(=O)N2CCC[C@@H](C(=O)NCc3ccc(Cl)cc3)N2C1=O [RO0325308-000],potency estimated from few doses,CDK7; [1],49.9 nM
same,potency estimated from few doses,PKN3,152 nM
same,potency estimated from few doses,PLK4,637 nM
same,potency estimated from few doses,PRKAG1; [1],523 nM
same,potency estimated from few doses,PTK2B,367 nM
same,potency estimated from few doses,PTK2,652 nM
same,potency estimated from few doses,RIOK2; [1],141 nM
same,potency estimated from few doses,RPS6KA6; [1],620 nM
same,potency estimated from few doses,SIK2; [1],943 nM
COc1cc[nH]c1/C=C1\C(=O)Nc2ccc(F)c(C#CC3(O)CCNCC3)c21.Cl [RO0282986-001],potency estimated from few doses,ADCK1,1510 nM
same,potency estimated from few doses,CDK16,71.4 nM
same,potency estimated from few doses,"CDK7; compound concentrations: 100 nM and 1000 nM (sheet 'Samples'), CATDS: 1.0726954600141701E-2",1020 nM
same,potency estimated from few doses,LATS1,68.4 nM
same,potency estimated from few doses,MAPK9; CATDS: 1.5639148944551099E-2,359 nM
same,potency estimated from few doses,MARK3,398 nM
same,potency estimated from few doses,MARK4,429 nM
same,potency estimated from few doses,PKN1,720 nM
same,potency estimated from few doses,"PRKAG1; compound concentrations: 100 nM and 1000 nM (sheet 'Samples'), CATDS: 1.1749589380403099E-2",761 nM
same,potency estimated from few doses,PRKCD,680 nM
same,potency estimated from few doses,PRKD3; CATDS: 3.6312689079161402E-2,71.4 nM
same,potency estimated from few doses,"RPS6KA6; compound concentrations: 100 nM and 1000 nM (sheet 'Samples'), CATDS: 1.2829138267775601E-2",590 nM
same,potency estimated from few doses,"SIK2; compound concentrations: 100 nM and 1000 nM (sheet 'Samples'), CATDS: 1.2903831315266401E-2",581 nM
same,potency estimated from few doses,STK4,343 nM
